Most compounds without a hit are left out; they make up all but 4.8% or so of the library.
hgDAF12 agonist – H. glycines DAF-12 receptor agonists, primary screen, cell-based, luminescence, HEK293, GAL4 fusion, UAS-luciferase; Nuclear hormone receptor DAF-12 (Heterodera glycines), GAL4 fusion; actives 1.8% (n = 370,000); activation, % at 6.8 µM; HEK293 GAL4-hgDAF12 UAS-luciferase reporter, agonist luminescence; normalized to butyrate control;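 active means activation above a cutoff set at the mean of all screened compounds plus 3 SD, cut at about 10% in these data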;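 further: 0% = DMSO wells and 100% = sodium butyrate wells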
DAX1 inh-1 – DAX1 (NR0B1) inhibitors on StAR promoter, primary screen, cell-based, luminescence, SF-1 (NR5A1), full-length DAX-1; HEK293T StAR-luciferase reporter, SF-1/DAX-1 repression relief; AID 652010, 2013; actives 1.1% (n = 370,000); inhibition, % at 6.8 µM;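 active means inhibition above the mean over all tested compounds plus 3 SD, cut at about 3.6% in these data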;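 further: 0% = DAX-1 cells with DMSO and 100% = cells lacking DAX-1 with DMSO; higher inhibition means more luminescence from relief of DAX-1 repression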
hcDAF12 agonist – H. contortus DAF-12 nuclear receptor activators, primary screen, cell-based, luminescence, HEK293, lit1-tk-luc reporter | HEK293 hcDAF-12 lit1-tk-luc reporter; 0% DMSO, 100% Δ7-dafachronic acid | activation, % at 6.8 µM | actives 1.4% (n = 370,000);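 active means activation above the mean of all tested compounds plus 3 SD, cut at about 5.5% in these data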;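 further: 100% = response to 3 µM Δ7-dafachronic acid high control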
SMARCA2 act – SMARCA2 (BRM) function activators, primary screen, cell-based, luminescence, high throughput; activation, % at 9.1 µM; MG213 cells, MMTV-luciferase reporter, dexamethasone, overnight; actives 1% (n = 370,000); AID 652017, 2013; in the data active means activation above about 7.8%;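 further: 0% = vehicle wells and 100% = reference activator wells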
ssDAF12 agonist – S. stercoralis DAF-12 nuclear receptor activators, primary screen, cell-based, luminescence, HEK293, GRIP1 co-expression, lit1-tk-luc; AID 652126, 2013; actives 1% (n = 370,000); activation, % at 6.8 µM; HEK293 ssDAF-12/GRIP1 lit1-tk-luc reporter; % of 3 µM dafachronic acid response; Nuclear hormone receptor DAF-12 (Strongyloides stercoralis);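 active means activation above the mean over all tested compounds plus 3 SD, cut at about 0.9% in these data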;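 further: 0% = DMSO-only wells and 100% = 3 µM delta7-dafachronic acid wells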
DAX1 inh-2 – DAX1 (NR0B1) inhibitors, primary screen, cell-based, HEK293, Gal4-DAX1, luciferase luminescence; Nuclear receptor subfamily 0 group B member 1 (Homo sapiens), P51843; actives 0.99% (n = 340,000); HEK293 Gal4-DAX1 luciferase reporter; inhibition, % at 6.75 µM;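 active means inhibition above the mean over all tested compounds plus 3 SD, cut at about 4.2% in these data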;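 further: 0% = DAX1-transfected cells with DMSO and 100% = empty-vector control cells with DMSO; inhibition shows as a rise in luminescence from relieved DAX1 repression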
Target sequence (P51843 207-470 limits assumed): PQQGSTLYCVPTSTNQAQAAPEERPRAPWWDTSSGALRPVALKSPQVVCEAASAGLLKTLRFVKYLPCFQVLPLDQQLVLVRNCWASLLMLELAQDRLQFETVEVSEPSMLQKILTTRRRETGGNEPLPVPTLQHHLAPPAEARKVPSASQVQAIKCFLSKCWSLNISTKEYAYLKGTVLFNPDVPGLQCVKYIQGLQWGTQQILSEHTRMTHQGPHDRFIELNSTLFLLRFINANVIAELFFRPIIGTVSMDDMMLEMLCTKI
DAX1 conf – DAX1 (NR0B1) inhibitors relieving SF-1 repression, confirmation, cell-based, luminescence, HEK293T, full-length DAX-1, SF-1 activated StAR promoter; shares compounds with DAX1 inh-1; HEK293T StAR-promoter luciferase reporter, SF-1/DAX-1 repression; inhibition, % at 6.8 µM; actives 87% (n = 2,400); AID 652134, 2013;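 active means inhibition above the average of every tested compound plus 3 SD, cut at about 3.8% in these data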;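 further: 0% = DAX-1 cells with DMSO and 100% = no DAX-1 control cells with DMSO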
SF1 AF2mut Luc – StAR reporter signal changes without DAX1, counter-screen for DAX1 inhibitor project, cell-based, luminescence, AF-2 mutant SF-1, transactivation; shares compounds with DAX1 inh-1; HEK293 StAR-luciferase, SF-1 AF2 mutant; inhibition, % at 6.8 µM; actives 78% (n = 2,400); AID 652136, 2013;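 active means inhibition above the mean of all tested compounds plus 3 SD, cut at about 3% in these data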;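 further: 0% = DAX-1 transfected cells with DMSO and 100% = cells without DAX-1 with DMSO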
SMARCA2 conf – SMARCA2 (BRM) function activators, confirmation, cell-based, luminescence, triplicate | shares compounds with SMARCA2 act | MG213 cells, MMTV-luciferase with dexamethasone, overnight; MG213 cells expressing E1A, Rb sequestered; DMSO wells 0%, reference activator 100% | activation, % at 9.1 µM | actives 30% (n = 3,500) | AID 652260, 2013;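 active means activation above its plate's cutoff, the mean activation of tested wells plus 3 SD, cut at about 7.9% in these data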
VP16 Luc act – GAL4-VP16 luciferase reporter activation, counter-screen for SMARCA2 (BRM) activator project, cell-based, pG5luc, luminescence, high throughput | shares compounds with SMARCA2 act | HEK293 GAL4-VP16 pG5luc reporter; scaled: DMSO wells 0%, SAHA wells 100% | activation, % at 9.1 µM | actives 41% (n = 3,500);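 active means activation above the solvent-only control well mean plus 3 SD, averaged across control plates, cut at about 5.2% in these data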
LXRb hcDAF ctr – LXR agonists, Gal4 luciferase reporter, confirmation, counter-screen for hcDAF-12 agonist project, cell-based, luminescence, HEK293, H. contortus campaign; shares compounds with hcDAF12 agonist; HEK293 Gal4-LXR tk-luc reporter, 24 h; normalized: DMSO 0%, positive control 100%; activation, % at 6.8 µM; AID 743027, 2013; 3,400 tested, under 10 active;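 active means mean percent activation of the reporter above a cutoff set as the average over tested compounds plus their standard deviation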
Target sequence (P55055 whole entry, looked up, the tested form may be a part): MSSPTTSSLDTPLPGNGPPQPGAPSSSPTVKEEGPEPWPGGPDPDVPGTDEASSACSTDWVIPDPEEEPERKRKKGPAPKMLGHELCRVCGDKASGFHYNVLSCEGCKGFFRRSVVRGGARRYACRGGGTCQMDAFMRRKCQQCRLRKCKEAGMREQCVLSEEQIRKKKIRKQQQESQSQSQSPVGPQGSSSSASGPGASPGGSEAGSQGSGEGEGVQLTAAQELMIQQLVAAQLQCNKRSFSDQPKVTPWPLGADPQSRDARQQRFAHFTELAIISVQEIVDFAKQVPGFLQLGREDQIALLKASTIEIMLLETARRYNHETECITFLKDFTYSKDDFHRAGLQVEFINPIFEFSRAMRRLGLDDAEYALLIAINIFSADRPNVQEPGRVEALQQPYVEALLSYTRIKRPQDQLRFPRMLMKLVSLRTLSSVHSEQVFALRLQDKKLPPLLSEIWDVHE
hcDAF12 conf – H. contortus DAF-12 receptor agonists, confirmation, cell-based, luminescence, HEK293, lit1-tk-luc, triplicate. AID 743032, 2013. actives 61% (n = 3,400). shares compounds with hcDAF12 agonist. activation, % at 6.8 µM. HEK293 hcDAF-12 lit1-tk-luc reporter; % of Δ7-dafachronic acid response;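 active means mean activation across triplicate tests above the threshold derived from the earlier primary screen, cut at about 5.5% in these data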;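 further: 0% = DMSO only wells and 100% = 3 µM Δ7-dafachronic acid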
hgDAF12 ag – H. glycines DAF-12 receptor agonists, confirmation, cell-based, luminescence, HEK293, GAL4-LBD fusion; actives 80% (n = 3,300); shares compounds with hgDAF12 agonist; AID 743050, 2013; activation, % at 6.8 µM; HEK293 GAL4-hgDAF12 luciferase reporter, agonist mode; percent of butyrate response;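 active means mean activation over triplicate wells above the hit cutoff derived from the earlier primary screen, cut at about 11% in these data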;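 further: 0% = DMSO low control and 100% = 2 mM sodium butyrate high control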
LXRb DAF12 ctr – LXR agonists, Gal4 luciferase reporter, confirmation, counter-screen for hgDAF-12 agonist project, cell-based, luminescence, HEK293, H. glycines campaign. activation, % at 6.8 µM. 3,300 tested, under 10 active. AID 743051, 2013. shares compounds with hgDAF12 agonist. 24 h;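 active means mean activation of the triplicate above a set limit carried over from the primary screen, none filed active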
* = called active by the depositor; x = no result given.

SMILES	hgDAF12 agonist	DAX1 inh-1	hcDAF12 agonist	SMARCA2 act	ssDAF12 agonist	DAX1 inh-2	DAX1 conf	SF1 AF2mut Luc	hgDAF12 ag	LXRb DAF12 ctr	others
COC(=O)C1=C(C)N(Cc2ccccc2C(F)(F)F)C(=NCc2ccccc2C(F)(F)F)NC1c1ccc(Cl)cc1 (configuration not stated)	1.7	1.8	-0.1	0.8	-0.8	x	x	x	x	x
C=CC(=O)NC1CCCCN(C(C)C)C1=O (configuration not stated)	0.0	0.1	-1.4	-1.4	-0.7	x	x	x	x	x
COc1ccc2nc(NC(=O)Nc3ccccc3)sc2c1	22.2*	11.3*	8.1*	0.0	0.6	0.0	14.1*	8.8*	23.1*	1.3	LXRb hcDAF ctr=2.0;hcDAF12 conf=5.1
CC(=O)N/N=C(/C)c1ccc(NC(=O)c2csc(C)c2C)cc1	17.0*	12.8*	5.8*	7.0	0.2	1.1	9.4*	4.7*	15.9*	0.5
O=C(Nc1ccc2c(c1)OCO2)c1cc(Cl)ccn1	15.7*	6.5*	5.4	3.9	0.4	1.9	11.7*	5.3*	17.0*	0.8
CCCCNc1nc2c(S(=O)(=O)c3ccccc3)nnn2c2ccccc12	1.6	0.9	2.7	1.9	-0.6	-0.1	x	x	x	x
CC(C)(C)c1ccc(-c2nnc(SCC(=O)Nc3ccc4cn[nH]c4c3)n2-c2ccc(Cl)cc2)cc1	0.3	-0.5	-0.7	2.9	-0.9	x	x	x	x	x
Oc1cccc(-c2nc3ccccc3s2)c1	17.4*	5.3*	21.3*	5.1	3.6*	-0.6	11.0*	8.3*	23.8*	1.2	LXRb hcDAF ctr=2.4;hcDAF12 conf=15.6*
Clc1ccc(/C=C/c2nc3ccccc3[nH]2)cc1	13.6*	4.5*	7.7*	1.6	0.2	-3.0	11.1*	5.8*	13.2*	1.1	LXRb hcDAF ctr=1.7;hcDAF12 conf=8.9*
COC(=O)c1ccc(-c2nc3ccccc3[nH]2)cc1	14.9*	5.3*	5.0	5.0	0.8	-1.1	18.2*	9.4*	12.7*	0.9
FC(F)(F)c1cc(Cl)c2nc(-c3ccccc3)cn2c1	19.7*	6.6*	17.8*	7.6	2.8*	2.9	14.8*	7.4*	23.4*	1.1	LXRb hcDAF ctr=1.8;hcDAF12 conf=17.1*
CCN(CC)C(=O)O[C@H]1CC[C@@]23CCCN2C(=O)CCC[C@H]3C1	1.4	x	0.7	x	-1.0	x	x	x	x	x
CN(C)CCNC(=O)c1ccccc1	-0.8	0.9	1.7	-1.9	-0.8	3.0	x	x	x	x
CSc1ccc(/C=C/C(=O)Nc2ccccc2)cc1	13.7*	14.4*	10.7*	-1.1	0.6	-2.6	6.8*	4.3*	15.9*	1.3	LXRb hcDAF ctr=1.6;hcDAF12 conf=7.4*
O=C(c1ccccc1)n1ccc(-c2cnc(-c3ccccc3)s2)n1	18.2*	4.9*	7.7*	6.7	1.0*	0.6	13.0*	5.6*	19.6*	1.2	LXRb hcDAF ctr=1.5;hcDAF12 conf=7.1*
O=C(Nc1nc2c(s1)COc1ccccc1-2)c1cccs1	14.7*	11.9*	-0.4	7.1	-1.6	4.8*	8.8*	9.4*	7.4	0.2
Oc1[nH]c2ccccc2c1N=Nc1nc2ccccc2s1	5.6	0.0	3.9	-1.0	-0.5	0.9	x	x	x	x
CCOC(=O)CNC(=O)CSc1nnc(-c2ccccc2)n1CC	2.2	0.5	-0.8	2.8	-1.3	x	x	x	x	x
CCOC(=O)[C@@]12CCC3=C1N(CCC3)C(=O)[C@H](CC(=O)NCCCN1CCCC1=O)C2	0.8	-0.6	-1.0	-0.3	-0.6	x	x	x	x	x
